Test results as given in the supplement of paper PMC13380429.

Experiments:
[1] = tested on: Vero E6 infected with SARS-CoV-2; experiment: morphology score (similarity to uninfected cells); higher = more like uninfected cells; settings: 24 h
[2] = tested on: Vero E6 infected with SARS-CoV-2; experiment: SARS-CoV-2 infection rate relative to infected DMSO; higher = more infection, active = 60 or less; settings: 24 h

| Compound | morphology score [1] | SARS-CoV-2 infection rate [2] |
| --- | --- | --- |
| CNC(=O)c1cnn(-c2nc(N)c3ncn([C@@H]4O[C@H](CO)[C@@H](O)[C@H]4O)c3n2)c1 [regadenoson] (10 µM) | -0.0309 | 111% (inactive) |
| CO[C@@]1(NC(=O)C2SC(=C(C(N)=O)C(=O)O)S2)C(=O)N2C(C(=O)O)=C(CSc3nnnn3C)CS[C@@H]21 (stereo partly drawn) [cefotetan] (10 µM) | 0.104 | 98% (inactive) |
| CCC(C)(Oc1ccc(C2(c3ccc(OC(C)(CC)C(=O)O)cc3)CCCCC2)cc1)C(=O)O (stereo not drawn) [clinofibrate] (10 µM) | 0.0154 | 112% (inactive) |
| CNC1CCCN(c2c(F)cc3c(=O)c(C(=O)O)cn(C4CC4)c3c2OC)C1 (stereo not drawn) [balofloxacin] (10 µM) | -0.103 | 104% (inactive) |
| O=C(NCCCCCCNC(=O)ON=C1CCCCC1)ON=C1CCCCC1 (10 µM) | 0.11 | 104% (inactive) |
| CC(C)C[C@H](NC(=O)[C@H](CCc1ccccc1)NC(=O)CN1CCOCC1)C(=O)N[C@@H](Cc1ccccc1)C(=O)N[C@@H](CC(C)C)C(=O)[C@@]1(C)CO1 [carfilzomib] (0.833333 µM) | 0.00273 | 42% (active) |
| O=C1CC[C@@]2(O)[C@H]3Cc4ccc(O)c5c4[C@@]2(CCN3CC2CC2)[C@H]1O5 (10 µM) | -0.0472 | 106% (inactive) |
| CCCCCCCCCCCCOS(=O)(=O)O [dodecyl-sulfate] (10 µM) | 0.0848 | 103% (inactive) |
| O=C(O[C@H]1C[N+]2(CCCOc3ccccc3)CCC1CC2)C(O)(c1cccs1)c1cccs1 [aclidinium] (10 µM) | 0.136 | 100% (inactive) |
| C[C@H](O)[C@H](O)[C@H]1CNc2nc(N)[nH]c(=O)c2N1 [sapropterin] (10 µM) | -0.0335 | 95.5% (inactive) |
| COc1cc(C=O)ccc1O [vanillin] (10 µM) | 0.0882 | 104% (inactive) |
| CC[C@@](C)(Nc1ccnc(-c2c[nH]c3ncccc23)n1)C(=O)NCC(F)(F)F [decernotinib] (10 µM) | 0.178 | 108% (inactive) |
| N[C@@H]1CCN(c2cccnc2)C1 (10 µM) | 0.0226 | 102% (inactive) |
| CCCC(=O)OCOC(=O)C1=C(C)NC(C)=C(C(=O)OC)C1c1cccc(Cl)c1Cl (stereo not drawn) [cleviprex] (10 µM) | 0.0656 | 102% (inactive) |
| CC(=O)Oc1cccc(C(=O)O)c1OC(C)=O [dipyrocetyl] (10 µM) | 0.209 | 85% (inactive) |
| CC(=O)Nc1ccc(S(=O)(=O)Nc2ccc([N+](=O)[O-])cc2)cc1 [sulfanitran] (10 µM) | -0.126 | 108% (inactive) |
| CO/N=C1/C[C@@H](C(=O)NC[C@@H](O)c2ccccc2)N(C(=O)c2ccc(-c3ccccc3C)cc2)C1 [OT-R-antagonist-1] (10 µM) | 0.118 | 98.5% (inactive) |
| CC1(C)O[C@H]2CC(=O)OC[C@]23[C@H]2CC[C@@]4(C)[C@H](c5ccoc5)OC(=O)[C@H]5O[C@]54[C@]2(C)C(=O)C[C@@H]13 [limonin] (10 µM) | 0.289 | 103% (inactive) |
| CC1(C)CNc2cc(NC(=O)c3cccnc3NCc3ccncc3)ccc21 [motesanib] (10 µM) | 0.196 | 108% (inactive) |
| O=C(NC1CCNCC1)[C@@H]1CC[C@@H]2CN1C(=O)N2OS(=O)(=O)O [relebactam] (10 µM) | 0.0111 | 110% (inactive) |

| Compound | morphology score [1] | SARS-CoV-2 infection rate [2] |
| --- | --- | --- |
| C[C@@H]1NC(=O)[C@@H]2CCCN2C(=O)[C@H](CC(N)=O)NC(=O)[C@@H]2CSSC[C@H](N)C(=O)N[C@H]3CSSC[C@H](NC1=O)C(=O)N[C@@H]([C@@H](C)O)C(=O)NCC(=O)N[C@H](C(=O)N[C@@H](Cc1ccc(O)cc1)C(=O)O)CSSC[C@H](NC(=O)[C@H](Cc1ccc(O)cc1)NC(=O)[C@H](CCC(=O)O)NC3=O)C(=O)N2 [linaclotide] (10 µM) | 0.0259 | 106% (inactive) |
| CN1[C@@H]2CC[C@H]1C[C@@H](OC(=O)c1c[nH]c3ccccc13)C2 [tropisetron] (10 µM) | -0.0266 | 102% (inactive) |
| C[C@H](c1ccc2ccc(OC3CCC(C(F)(F)F)CC3)c(C(F)(F)F)c2c1)N1C2CCC1CC(C(=O)O)C2 (stereo partly drawn) [autotaxin-modulator-1] (10 µM) | 0.317 | 91% (inactive) |
| COc1ccc2nc3ccc(Cl)cc3c(SCCCN)c2c1 (10 µM) | 0.0488 | 91.5% (inactive) |
| O=C1CN=C(c2cccc(Br)c2)c2oc3ccccc3c2N1 (10 µM) | 0.0252 | 95.5% (inactive) |
| O=C(O[C@H]1CN2CCC1CC2)N(Cc1cc(F)c(F)c(F)c1)c1cccc(F)c1 [tarafenacin] (10 µM) | 0.371 | 74% (inactive) |
| Cc1cc(-c2nc(C(=O)Nc3cn(C4CCOCC4)nc3C(N)=O)co2)ccn1 (10 µM) | -0.166 | 118% (inactive) |
| CC(C)(C)C[C@@H]1N[C@@H](C(=O)N[C@H]2CC[C@H](O)CC2)[C@H](c2cccc(Cl)c2F)[C@]12C(=O)Nc1cc(Cl)ccc12 (10 µM) | -0.042 | 113% (inactive) |
| Cc1cnc(-c2ccccc2C(C)C)nc1NCc1ccc(-n2ccnn2)cc1 (10 µM) | 0.0189 | 101% (inactive) |
| COC(=O)[C@H](NC(=O)c1cc(-c2ccccc2)nc2ccccc12)c1ccccc1 (10 µM) | 0.0787 | 100% (inactive) |
| CCC(c1ccccc1)c1c(O)c2ccccc2oc1=O (stereo not drawn) [phenprocoumon] (10 µM) | 0.0901 | 102% (inactive) |
| Cc1ccnc2c1NC(=O)c1cccnc1N2C1CC1 [nevirapine] (10 µM) | 0.173 | 104% (inactive) |
| CN(C)CCCC(=O)Nc1ccc(C(=O)Nc2cccc(Nc3ncc(Cl)c(-c4c[nH]c5ccccc45)n3)c2)cc1 (10 µM) | 0.132 | 101% (inactive) |
| CCCCOC(=O)c1cc2c(cn1)[nH]c1ccccc12 [beta-CCB] (10 µM) | 0.156 | 94% (inactive) |
| COc1cc2nc(N3CCN(C(=O)C4CCCO4)CC3)nc(N)c2cc1OC (stereo not drawn) [terazosin] (10 µM) | -0.108 | 110% (inactive) |
| Cc1ncc(CN2CC=C(c3ccccc3)CC2)c(N)n1 (10 µM) | 0.0617 | 108% (inactive) |
| O=[N+]([O-])c1ccc(O)c([N+](=O)[O-])c1 [2,4-dinitrophenol] (10 µM) | 0.0596 | 97.5% (inactive) |
| O=C[C@H](O)[C@@H](O)[C@H](O)CO [xylose] (10 µM) | -0.0367 | 108% (inactive) |
| CCOc1ccc(NC(=S)N2CCC(C(O)(c3ccccc3)c3ccccc3)CC2)cc1 (10 µM) | 0.267 | 86.5% (inactive) |
| CN(C)CCOC(=O)COc1ccc(Cl)cc1 [meclofenoxate] (10 µM) | -0.0664 | 90.5% (inactive) |

| Compound | morphology score [1] | SARS-CoV-2 infection rate [2] |
| --- | --- | --- |
| O=C(O)CCC(=O)OC[C@@H](NC(=O)C(Cl)Cl)[C@H](O)c1ccc([N+](=O)[O-])cc1 [chloramphenicol-sodium-succinate] (10 µM) | 0.049 | 108% (inactive) |
| CCCN(CCC)C(=O)Cc1c(-c2ccc(Cl)cc2)nc2ccc(Cl)cn12 [alpidem] (10 µM) | 0.0705 | 99.5% (inactive) |
| N[C@@H]1[C@H]2CN(c3nc4c(cc3F)c(=O)c(C(=O)O)cn4-c3ccc(F)cc3F)C[C@@H]12 [trovafloxacin] (10 µM) | 0.276 | 108% (inactive) |
| CCc1c(C(=O)C(N)=O)c2c(OCC(=O)O)cccc2n1Cc1ccccc1 [varespladib] (10 µM) | 0.0669 | 108% (inactive) |
| C[S+]([O-])CCCCN=C=S (stereo not drawn) [sulforaphane] (10 µM) | 0.924 | 6.5% (active) |
| CC(C)(C)c1cc(C(=O)/C(C#N)=N/Nc2cccc(Cl)c2)no1 (10 µM) | -0.0513 | 104% (inactive) |
| Cc1noc(-c2ccc(-c3ccc(CC(=O)O)cc3)cc2)c1NC(=O)O[C@H](C)c1ccccc1 (0.833333 µM) | 0.148 | 112% (inactive) |
| CC(C)N(CCNC(=O)CN1CCCC1=O)C(C)C [pramiracetam] (10 µM) | -0.0542 | 115% (inactive) |
| N[C@H](C(=O)O)c1cc(O)no1 [ibotenic-acid] (10 µM) | -0.00755 | 93% (inactive) |
| CCCC(C(=O)OCCN(CC)CC)(c1ccccc1)c1ccccc1 [proadifen] (10 µM) | 0.323 | 89.5% (inactive) |
| CNCCC(Oc1ccccc1OC)c1ccccc1 (stereo not drawn) [nisoxetine] (10 µM) | 0.135 | 96.5% (inactive) |
| CCCCCCNC(=O)n1cc(F)c(=O)[nH]c1=O [carmofur] (0.833333 µM) | 0.222 | 96% (inactive) |
| CC(=O)Oc1ccccc1C(=O)Nc1ncc([N+](=O)[O-])s1 [nitazoxanide] (10 µM) | 0.224 | 88% (inactive) |
| CC(=O)C1=C(O)C=C2Oc3c(C(C)=O)c(O)c(C)c(O)c3C2(C)C1=O (stereo not drawn) [usniacin-(+)] (10 µM) | 0.117 | 108% (inactive) |
| Cc1cccc(-c2[nH]c(C(C)(C)C)nc2-c2ccc3c(c2)OCO3)n1 (10 µM) | -0.132 | 115% (inactive) |
| CC(C)(Sc1ccc(CCN(CCCCC2CCCCC2)C(=O)NC2CCCCC2)cc1)C(=O)O (10 µM) | 0.13 | 117% (inactive) |
| CN1[C@@H]2C[C@@H](OC(=O)[C@H](CO)c3ccccc3)C[C@H]1[C@@H]1O[C@@H]12 (10 µM) | 0.141 | 97.5% (inactive) |
| COc1cc(N)c(Cl)cc1C(=O)OCCN1CCCCC1 (10 µM) | 0.128 | 110% (inactive) |
| CCN1CCN(c2ccc(Nc3cc(N(C)C(=O)Nc4c(Cl)c(OC)cc(OC)c4Cl)ncn3)cc2)CC1 (0.833333 µM) | -0.0528 | 117% (inactive) |
